Source: PubChem BioAssay
Hits are enriched below; roughly 12% of the tested compounds scored in any of these assays.
BAZ2B inh = BAZ2B (human) inhibition | AlphaScreen BAZ2B-H3K14Ac peptide displacement | Potency, µM (highest dose often 114 µM), hits mostly inhibitors | hit rate 4.4% among 360,000; also: nearly all actives have a fitted effect of over 60% in size
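AlphaScreen displacement of biotin-H3(5-23)K14Ac peptide (50 nM final) from BAZ2B (50 nM final) in PBS pH 7.4, 0.01% Tween-20; complex preformed 30 min RT, then compounds (top 110 uM) 30 min RT, beads 20 min dark.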
HP1b binding inh = inhibitors of HP1-beta chromodomain binding to methylated histone tails | P83916 | AlphaScreen HP1-beta / biotin-H3K9me3 peptide binding | Potency, µM (top dose mostly 114 µM), usual class: inhibitors | hit rate 0.56% among 390,000 | AID 540317; also: nearly all actives have a fitted effect of over 70% in size
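Compound inhibition of the preformed complex between 50 nM HP1-beta and 50 nM biotinylated H3K9me3 peptide was read by AlphaScreen. Buffer was PBS pH 7.4 with 0.01% Tween-20. Incubations ran 30 min at room temperature, with 10 ug/mL donor/acceptor beads.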
JMJD2A Tudor = inhibitors of human JMJD2A Tudor domain; O75164; AlphaScreen JMJD2A-Tudor / H3K4me3 peptide binding; Potency, µM (highest dose often 114 µM), actives largely listed as inhibitors; hit rate 4.4% among 390,000; AID 504339; also: nearly all actives have a fitted effect of over 50% in size
Target sequence (O75164 whole entry, looked up, the tested form may be a part): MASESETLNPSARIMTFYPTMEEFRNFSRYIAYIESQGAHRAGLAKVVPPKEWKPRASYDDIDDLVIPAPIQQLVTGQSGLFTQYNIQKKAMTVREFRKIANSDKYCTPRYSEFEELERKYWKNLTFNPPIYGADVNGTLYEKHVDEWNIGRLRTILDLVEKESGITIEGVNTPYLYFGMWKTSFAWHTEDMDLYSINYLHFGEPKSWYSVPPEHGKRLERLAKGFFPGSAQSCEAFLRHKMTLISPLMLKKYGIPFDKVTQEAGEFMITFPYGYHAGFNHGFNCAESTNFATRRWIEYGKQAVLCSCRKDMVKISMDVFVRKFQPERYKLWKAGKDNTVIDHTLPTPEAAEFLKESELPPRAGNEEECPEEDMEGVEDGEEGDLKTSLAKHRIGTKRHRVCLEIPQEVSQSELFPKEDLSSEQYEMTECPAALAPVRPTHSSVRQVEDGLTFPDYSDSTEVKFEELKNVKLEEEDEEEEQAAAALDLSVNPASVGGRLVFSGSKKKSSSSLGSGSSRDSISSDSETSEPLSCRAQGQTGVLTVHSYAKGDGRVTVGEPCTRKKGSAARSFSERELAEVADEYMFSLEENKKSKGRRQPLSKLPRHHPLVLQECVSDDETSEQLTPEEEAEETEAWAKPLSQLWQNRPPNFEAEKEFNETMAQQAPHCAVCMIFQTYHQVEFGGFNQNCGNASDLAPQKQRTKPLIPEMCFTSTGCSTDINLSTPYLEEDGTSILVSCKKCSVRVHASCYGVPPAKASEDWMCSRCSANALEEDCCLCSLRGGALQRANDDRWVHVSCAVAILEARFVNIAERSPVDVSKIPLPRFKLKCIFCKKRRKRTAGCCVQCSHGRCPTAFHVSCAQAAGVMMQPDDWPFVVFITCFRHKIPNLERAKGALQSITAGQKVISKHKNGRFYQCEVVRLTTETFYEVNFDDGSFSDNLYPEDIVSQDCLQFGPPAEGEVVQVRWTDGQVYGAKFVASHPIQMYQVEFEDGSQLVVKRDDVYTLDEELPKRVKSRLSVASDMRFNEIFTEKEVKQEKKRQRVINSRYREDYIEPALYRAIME
L3MBTL1 block = blocks human L3MBTL1; Q9Y468; AlphaScreen L3MBTL1–H3K9me1 peptide binding; Potency, µM (titrated, usually from 57.1 µM), actives largely listed as inhibitors; hit rate 0.66% among 230,000; also: nearly all actives have a fitted effect of over 60% in size
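Read-out is AlphaScreen signal from streptavidin donor and nickel chelate acceptor beads (10 ug/mL final each) bridging L3MBTL1 (50 nM) and biotinylated K9-monomethylated H3(1-15) peptide (75 nM), after 30 min compound exposure at room temperature.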
Sfp inh = inhibitors of Bacillus subtilis Sfp phosphopantetheinyl transferase | Q9F4F7 | Biochemical Sfp PPTase activity, qHTS | Potency, µM, actives largely listed as inhibitors | hit rate 3.5% among 310,000 | AID 1490;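 also: the enzyme is Sfp with the accession as filed and its product quenches rhodamine fluorescence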
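Fluorescence-quenching assay: 15 nM Sfp-PPTase preincubated 15 min at room temperature with compound, then 5 uM rhodamine-CoA and 12.5 uM BHQ-2-labelled YbbR peptide added. Fluorescence (ex 525/em 598 nm) read at start and after 30 min; difference gives rate.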
G9a block = inhibitors of human histone lysine methyltransferase G9a | G9a H3K9 monomethylation, AlphaScreen, 2 h | Potency, µM (highest dose often 102 µM), usual class: inhibitors | hit rate 8.8% among 350,000 | AID 504332; also: nearly all actives have a fitted effect of over 75% in size
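G9a (20 nM) preincubated 15 min RT with compounds, then 500 nM biotinylated H3K9 peptide and 20 uM SAM added; 2 h RT reaction. Monomethyl-H3K9 product detected by AlphaScreen with anti-H3K9me1 antibody, streptavidin donor and anti-rabbit IgG acceptor beads.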
Hits are given with their value; 0 = inactive; ? = inconclusive; - = no result shown; [ ] = dose if it differs, or a comment. Calls follow the shape of the dose curve; as a rule, active = well fitted curve in the direction sought with a large enough effect; inconclusive = small, poorly fitted or top-dose-only effect, or another doubt; inactive = no such curve, though single readings can be large; an effect the other way counts as inactive or inconclusive.

SMILES	BAZ2B inh	HP1b binding inh	JMJD2A Tudor	L3MBTL1 block	Sfp inh	G9a block
COc1ccccc1NS(=O)(=O)c1cc(NC(=O)c2cccs2)ccc1N1CCCC1	0	?	?	0	20µM	1.58µM
O=[N+]([O-])c1ccc(/C=N/NC(=S)Nc2ccccc2C(F)(F)F)o1	?	?	0	0	0	20µM
C/C=C/Cn1c(SCc2ccccc2)nc2c1c(=O)[nH]c(=O)n2C	0	0	0	0	?	35.5µM
COc1ccc2c(C=O)c[nH]c2c1	0	0	0	0	0	0
Cc1ccc(NCc2ccc(C)s2)cc1	0	-	-	0	0	-
Oc1ccc(-c2cn3ccccc3n2)cc1	0	0	0	0	0	?
Oc1c(C(Nc2cccc(C(F)(F)F)c2)c2cccnc2)ccc2cccnc12 (stereo not given)	20µM	?	56.2µM	?	?	8.91µM
CCn1c(-c2ccccc2)csc1=Nc1ccc(O)cc1	20µM	?	32µM	?	0	3.5µM
O=C(CN1CCCCCC1)Nc1ccccc1F	56.2µM	?	2.24µM	0	?	8.91µM
CCCCN1CN=C(Nc2nc3ccccc3o2)NC1	0	0	0	0	0	-
COc1cc(/C=N/NC(=O)c2ccc(N)cc2)ccc1OC(=O)c1cccc(C)c1	?	0	?	-	0	0
Cc1cccc(CSc2nc3c(cc2C#N)CCC3)c1	0	0	0	0	0	0
Oc1ccc2ccccc2c1N=Nc1ccc(F)cc1	2.24µM	5.62µM	2.24µM	?	0	2µM
COc1cc(C2C(C#N)=C(N)Oc3cc(C)oc(=O)c32)cc(OC)c1OC (stereo not given)	0	0	0	0	0	0
CCN(CC)c1ccc(/C=N/n2c(=S)[nH]nc(C)c2=O)cc1	0	0	0	0	79µM	0
O=C(Nc1ccc(Oc2ccccc2)cc1)c1cnc2n(c1=O)CCS2	0	0	0	-	0	56µM
CCc1ccccc1NC(=O)c1ccc2nc(C(C)C)oc2c1	0	0	0	-	-	0
CCOC(=O)C1CCN(C(=O)c2cccc(NS(=O)(=O)c3ccc(F)c(F)c3)c2)CC1	0	0	0	0	?	50.1µM
O=C(NC1CCCCC1)c1ccc2c(c1)N(Cc1cccc(Cl)c1)C(=O)c1ccccc1S2=O (stereo not given)	0	0	0	-	-	0
Cc1occc1C(=O)N/N=C/c1ccc(Cl)c([N+](=O)[O-])c1	0	0	0	?	0	0
CN(Cc1cccc(F)c1)CC(O)COCc1ccccc1Cl (stereo not given)	-	?	22µM	-	0	56µM
Cc1cc(C)c(Cn2c(=O)n(CCC(=O)NCc3ccc4c(c3)OCO4)c(=O)c3ccccc32)c(C)c1	0	0	0	-	-	0
Nc1c(C(=O)N2CCCC2)sc2nc3c(cc12)CCCCCC3	0	0	0	0	56µM	?
CN(CC(=O)Nc1cccc(F)c1)C(=O)c1cccc2ccccc12	0	0	0	0	-	0
CC(=O)NC1(C(F)(F)F)C(=O)Nc2c1c(=O)[nH]c(=O)n2Cc1ccco1 (stereo not given)	0	0	0	-	0	0
SMILES	BAZ2B inh	HP1b binding inh	JMJD2A Tudor	L3MBTL1 block	Sfp inh	G9a block
O=C(CNc1ccc2ccccc2c1)N/N=C/c1cc2ccccc2nc1Cl	?	0	?	0	0	10µM
CCOC(=O)/C(C#N)=C\c1cc(OC)c(OC)cc1[N+](=O)[O-]	0	?	11µM	0	0	0[0.501 µM]
Clc1cccc(/C=N/Nc2ncnc3ccccc23)c1	35µM	0	?	0	0	-
COc1ccc(N/N=C/c2c(C(=O)O)ccc3ccccc23)cc1	0	0	0	-	0	0[12.7 µM]
NCCC[C@@H](CC(=O)N[C@@H]1CCCC[C@H]1C(=O)N[C@H](CC(=O)N[C@@H](CCC(=O)O)CC(=O)O)Cc1ccccc1)NC(=O)C[C@H](Cc1ccccc1)NC(=O)[C@@H]1CCCC[C@H]1N	-	-	-	-	0	-
CN(C)c1ccc(CNc2ccc3c(c2)ncn3C(C)(C)C)cc1	15.8µM	35.5µM	14.1µM	-	0	22.4µM
O=C(NCCCN1CCCC1=O)c1cccc(S(=O)(=O)N2CCN(c3ccccc3)CC2)c1	0	0	0	-	0	-
Cc1ccccc1/C=N/n1c(-c2ccccn2)n[nH]c1=S	8.9µM	0	3.2µM	22µM	35µM	0.89µM
O=C(CSC1=N/C(=C/c2ccco2)C(=O)N1c1ccc(OC(F)F)cc1)NC1CCS(=O)(=O)C1 (stereo not given)	50µM	0	?	0	0	45µM
CC1SC(=NC(=O)c2ccco2)NC1=O (stereo not given)	0	0	?	0	0	50µM
O=C(Nc1ccccc1)c1ccc(S(=O)(=O)N2CCCCC2)cc1	0	0	0	0	0	0
c1cc(NC2CC2)nc(-c2ccoc2)n1	-	-	-	-	79.4µM	0[0.501 µM]
COC(=O)NC(CC(C)=O)c1ccc(Cl)cc1 (stereo not given)	-	-	-	-	0	-
CC(C)c1ccccc1NC(=O)Nc1ccc(F)cc1F	0	0	0	0	0	-
CN(C)c1ccc(N=Nc2ccc(S(=O)(=O)O)cc2)c2ccccc12	10µM	?	35µM	-	0	11µM
C[C@@H](C(=O)O)c1ccc(N2Cc3ccccc3C2=O)cc1	-	-	-	-	0	0[21.5 µM]
CC[C@]12c3[nH]c4ccc(OC)cc4c3CCN1C(=O)C(CC(=O)NCCCOC)C[C@@H]2C(=O)N1CCN(C(=O)C2CC2)CC1 (stereo not given in full)	-	0	0	0	-	-
CC(=O)Nc1cccc(NC(=O)CCNC(=O)c2ccccc2)c1	0	0	0	-	0	0
COc1ccc(CCNC(=O)c2ccc(CNS(=O)(=O)c3ccc(C(C)(C)C)cc3)cc2)cc1OC	0	0	0	0	0	0
O=C(Cc1cccs1)N1CCN(c2ccc([N+](=O)[O-])cc2)CC1	56µM	0	0	-	0	?
COC(=O)c1ccccc1NC(=O)c1sc(=S)n(C)c1N	0	?	0[11.4 µM]	0	25µM	7.9µM
CC(C)Oc1ccc(C(=O)NCC(c2ccc(N(C)C)cc2)N2CCCC2)cc1 (stereo not given)	?	0	?	-	-	0[12.7 µM]
COc1ccc(C)cc1Nc1n[n+](-c2ccccc2)c(-c2ccc(C(=O)O)cc2)s1	40µM	0	35µM	0	56µM	10µM
O=C(O)c1cccnc1SC1CC(=O)N(c2ccc(OC(F)F)cc2)C1=O (stereo not given)	0	0	0	-	0	44.7µM
Cc1ccc(S(=O)(=O)N2CCOCC2)cc1C(=O)Nc1ccc(N2CCCCCC2)cc1	39.8µM	?	22.4µM	?	-	0[0.501 µM]
SMILES	BAZ2B inh	HP1b binding inh	JMJD2A Tudor	L3MBTL1 block	Sfp inh	G9a block
COc1ccc2[nH]c(C(=O)NCc3ccccc3)cc2c1	0	0	0	0	0	-
CCC(C)n1c(SCC(=O)Nc2cc(C(C)(C)C)nn2-c2ccccc2)nc2ccccc2c1=O (stereo not given)	0	0	0	0	0	0
COc1ccc(N/C=C/C(=O)c2ccc(Cl)cc2)cc1	0	0	0	0	0	0
Cc1ccc2oc(-c3cccc(NC(=O)c4ccc(N5CCC(C)CC5)c([N+](=O)[O-])c4)c3)nc2c1	?	0	0	-	-	0
COC(=O)COc1ccc(-c2nccc(-c3ccccn3)n2)cc1	0	0	0	-	0	0
CCCCCNC(=O)c1cccc(S(=O)(=O)N2CC3(C)CC2CC(C)(C)C3)c1 (stereo not given)	0	0	0	0	-	0
CC(C)(C)OC(=O)NCCc1n[nH]c(=S)o1	0	0	?	0	79.4µM	-
O=C(NC(=S)Nc1ccccc1)c1cccs1	0	0	0	-	45µM	0
C=CCn1c(SCCC)nc2sc3c(c2c1=O)CCc1ccccc1-3	0	0	0	0	0	?
